In ChEMBL document CHEMBL4513216, “Probing the Open Global Health Chemical Diversity Library for Multistage-Active Starting Points for Next-Generation Antimalarials” (ACS Infect Dis, 2020):
Hit rate of the full screen: of about 69,000 compounds, about 8,600 (12%) showed an effect of 50% or more. Many of the other results were omitted from the sample, so strong results are more common in it than they were.

Tested on: Plasmodium berghei
Assay: Screen against P. berghei liver stage (PbLuc), transformed with Luciferase, at 10uM
Assay type: functional, HepG2
Details: tested at 10 uM

Row | SMILES | INHIBITION
1 | CCCC(=O)N1CCC(c2nn(C)c(=O)n2-c2ccccc2)CC1 | 28.7%
2 | CNCCCNc1nc(C2CCCC2)nc2c1cnn2C | 37.1%
3 | COc1ccc(CN2C[C@@H]3OCCN(c4ncccn4)[C@@H]3C2)cc1 | 32.4%
4 | c1cnn([C@@H]2CN(Cc3nccs3)[C@@H]3CCCO[C@@H]32)c1 | 63.5%
5 | Cc1nc(C)n(CC2CCCN(CC(=O)Nc3cccnc3)C2)n1 (stereo not given) | 57.2%
6 | CCc1nc(NS(=O)(=O)c2ccc(C)cc2Cl)no1 | 4.74%
7 | COC(=O)C(c1cc(F)ccc1F)N(C)C(=O)c1cnccn1 (stereo not given) | 48.4%
8 | CSCC[C@H](NC(=O)N1CCC(Cc2ccccc2)CC1)C(=O)O | 20%
9 | COc1ccc2c(c1)CN(CC(=O)NC1CCCC1)CC2 | -2.48%
10 | Cc1nc(N2CCC3(CCCN(CC4CC4)C3=O)C2)c2sccc2n1 (stereo not given) | 82.9%
11 | O=C(C1CC1)N1CC2(CCNCC2)C1 | -1.12%
12 | Cn1cc(CC(=O)N2CCCC(n3cncn3)C2)cn1 (stereo not given) | 17.4%
13 | CNC(=O)CN(C)Cc1ccc(F)cc1Cl | -154%
14 | O=C(c1ccco1)N1CCC2(CCC(=O)N2Cc2cccc(F)c2)CC1 | -4.27%
15 | CCS(=O)(=O)CC(C)N(C)C(=O)COc1ccccc1C#N (stereo not given) | -29.7%
16 | O=C1CC2(CCN(Cc3ccoc3)CC2)CN1Cc1cc(F)cc(F)c1 | 73.4%
17 | O=C1CCC(=O)c2oc3ccc(Br)cc3c2N1 | 0.207%
18 | CN(C)c1cc(CNC(=O)c2ccccc2S(C)(=O)=O)ccn1 | -19.4%
19 | Cc1[nH]ccc1C(=O)Nc1cccc(CN2CCC(CO)CC2)c1 | 25.3%
20 | O=C(CC1CC1)NCc1cn2c(n1)CN(C(=O)c1cccnc1)CC2 | -5.69%
21 | Cc1cc(C2CCCN2C(=O)c2cnn(C)c2)on1 (stereo not given) | 0.8%
22 | CN1CC(=O)N(c2cccnc2)CC12CCN(C(=O)c1cccnc1)C2 (stereo not given) | -13.3%

Row | SMILES | INHIBITION
23 | O=C(NCCn1ccnc1-c1cc2n(n1)CCNC2)c1ccncc1 | 62.4%
24 | COCCCNC(=O)CN(C)C(=O)c1ccc(OC)cc1O | 7.925%
25 | CNC(=O)[C@H]1C[C@H]2CN(C(=O)Nc3ccccc3)C[C@@H]1O2 | -26.5%
26 | O=C(CC1CCCC1)Nc1ccc(-n2cc(Cl)cn2)nc1 | -18.8%
27 | CCCC(=O)N1CCC(Cc2ccccc2-c2ccccc2)(C(N)=O)C1 (stereo not given) | -31%
28 | CC(C)C(CNC(=O)Nc1cn[nH]c1)N1CCOCC1 (stereo not given) | 7.67%
29 | CC(C)Cc1noc(CN2CCN(C(=O)c3cccs3)CC2)n1 | 0.891%
30 | COc1cccc(C2(C(=O)NC3CCc4nccn4C3)CCCC2)c1 (stereo not given) | 34.6%
31 | Cn1c(CN2CCCC2)nnc1C1CCCN(C(=O)N2CCOCC2)C1 (stereo not given) | 5.78%
32 | N#Cc1ccc(S(=O)(=O)NC(=O)C2CC(c3ccccc3)=NO2)cc1 (stereo not given) | 6.09%
33 | CCOCCC(=O)NCc1ccnc(NC2CC2)c1 | 41.5%
34 | COC(=O)CNc1ccc(-c2nc(Cc3ccc(OC)cc3)no2)cn1 | 26.6%
35 | Cc1cc(C(=O)NCc2ccc(N3CCCC(C(N)=O)C3)cc2)on1 (stereo not given) | 15.3%
36 | CN(CCC(F)(F)F)C(=O)c1nc(S(C)(=O)=O)n2ccccc12 | 12.6%
37 | COc1ccc2nc(C3CC3)cc(C(=O)NCc3ncnn3C)c2c1 | 10.7%
38 | CC(C)Oc1ncccc1CNC(=O)NC(C)c1cccs1 (stereo not given) | 43.6%
39 | COc1ccc(F)cc1S(=O)(=O)NCC(O)c1sccc1C (stereo not given) | 16.9%
40 | COc1cc(C(=O)NS(=O)(=O)c2cc(Cl)sc2Cl)ccc1OC(F)F | 93.6%
41 | C[C@H]1CN(C(=O)c2cccc(F)c2Cl)CCN1S(C)(=O)=O | 61.1%
42 | O=C(c1cccnc1O)N1CCN(Cc2ccccc2F)CC1 | 54.1%
43 | COc1ccccc1C(=O)N1CC(=O)N(C2CCCCC2)CC(O)C1 (stereo not given) | 50.2%
44 | N#CC(NC(=O)CC(F)(F)F)c1ccsc1 (stereo not given) | -3.68%

Row | SMILES | INHIBITION
45 | N[C@@H]1CC[C@H](C(=O)NCCn2cc(Cl)cn2)C1 | 60.1%
46 | CCc1n[nH]c(C2CN(C(=O)CCc3cscn3)CCO2)n1 (stereo not given) | 7.42%
47 | O=C(Cc1c[nH]c2ccccc12)N1CCC(Nc2cccnn2)CC1 | 21.8%
48 | CC(C)N1CC[C@H]2[C@H](C[C@@H](Cn3cncn3)N2c2nccs2)C1 | 0.71%
49 | CNc1cc(C)nc(C2COCCN2Cc2csc(C)n2)n1 (stereo not given) | 53.6%
50 | O=C([C@H]1CCCO1)N1CCCC2(COCCN(c3ccccc3)C2)C1 (stereo not given in full) | 66.3%
51 | O=C(Cc1cn2ccsc2n1)N(Cc1ccco1)CC1CCCO1 (stereo not given) | 7.21%
52 | CCOC[C@]12COC[C@H]1CN(Cc1cccc(OC)c1)C2 | 56.7%
53 | OCCN1CCCCC1c1cc[nH]n1 (stereo not given) | 6.26%
54 | Cc1ccc(C#N)c(N2CCC3(CCCN(C4CCOCC4)C3=O)C2)n1 (stereo not given) | -20.8%
55 | CCN1Cc2c(C(=O)NC(C)C(C)C)ncn2-c2ccccc2S1(=O)=O (stereo not given) | 29.9%
56 | CNC(=O)C1CCCCN1C(=O)c1n[nH]c(=O)c2ccccc12 (stereo not given) | 8.53%
57 | Cc1ccc(C(=O)NCCC(C)C)cc1NS(C)(=O)=O | 18.6%
58 | COCCCN1CC2(CCN(C(=O)c3ncc(F)cc3F)CC2)CC1=O | 58.1%
59 | CC1CCCN(c2nccn3c(=O)[nH]nc23)C1 (stereo not given) | 17.6%
60 | CN(Cc1ccc(Cl)s1)C1CCCN(c2cccnn2)C1 (stereo not given) | 17.4%
61 | CNC(=O)Cc1cc2nccc(-c3c(OC)cccc3OC)n2n1 | 45.6%
62 | CN(C)C(=O)[C@H]1C[C@H]2CN(C(=O)NCC3CCCCC3)C[C@@H]1O2 | -36%
63 | O=C1CCCCN1CCc1nc(C2(c3ccc(F)cc3)CCOC2)no1 (stereo not given) | -15.5%
64 | CC(C)n1ncc2c1NC(=O)CC21C(=O)Nc2c(Cl)ccc(Cl)c21 (stereo not given) | 73.6%
65 | CCc1noc(C)c1C(=O)N1CCCC1Cn1cccn1 (stereo not given) | 45.7%
66 | Cc1nc(NS(=O)(=O)c2ccc(F)c(Br)c2)no1 | 10.6%

Row | SMILES | INHIBITION
67 | COc1ccccc1OCCCc1cc(C#N)ccn1 | 45.7%
68 | O=C(c1ccsc1)N1CCO[C@@H]2CN(Cc3ccco3)CC[C@@H]2C1 | 44.8%
69 | CN1C[C@@H]2CN(C(=O)C3CCOC3)C[C@@H]2C1=O (stereo not given in full) | 33%
70 | COCc1cncc2c1CCN(C(=O)c1ccc(C)o1)C2 | 7.11%
71 | Nc1nccnc1C1CN(C(=O)c2cnc(C3CC3)nc2)CCO1 (stereo not given) | 26.8%
72 | Cc1cnc(-n2cnnc2)c(-c2cccc3c2CCNC3)c1 | 53.3%
73 | CC(CN1CCOCC1)NCc1nncn1C1CCCCC1 (stereo not given) | 28.3%
74 | CCOCCCNC(=O)CN(c1cccc(F)c1)S(C)(=O)=O | 30%
75 | Cc1nc(CN2C[C@@H]3CN(c4ncccn4)C[C@@H]3C2=O)cs1 | -12.1%
76 | CN(Cc1cccnc1)C1CC2(CCN(c3ncc(F)cn3)CC2)C1 | 49.1%
77 | CCOCCc1nc(-c2cnn3c(C)cc(C)nc23)no1 | 10.6%
78 | CNS(=O)(=O)c1ccc(CNC(=O)N(CC(C)C)C(C)C)cc1 | 31.2%
79 | Cc1ccccc1C1(CNC(=O)NC(C)c2nncn2C)CC1 (stereo not given) | 40.2%
80 | c1cncc(CNc2cccc(OCCN3CCCCC3)c2)c1 | 68%
81 | Cc1cc(N(C)C)nc(C2(C)CCCN2C(=O)c2cnccn2)n1 (stereo not given) | 16.5%
82 | CC(C)CN1C[C@H]2CCN(C(=O)c3ccccn3)CC[C@H]2S1(=O)=O | -19.6%
83 | O=C(O)[C@@H]1CN(C(=O)CCCc2ccc(F)cc2)C[C@H]1C1CC1 | -14.2%
84 | CNc1nc(C)c(C(=O)N2CCCCC2CCc2ccccc2)s1 (stereo not given) | -14.7%
85 | CC(C)(CN1CCC(Cc2ccc(CO)cc2)C1)N1CCOCC1 (stereo not given) | 23.5%
86 | COC(=O)CN1CC2(CCNCC2)COc2ccccc2S1(=O)=O | 27.6%
87 | O=C(C1CCC1)N1CCC2(CCCN2CC2CC2)CC1 | 22.3%
88 | CCCS(=O)(=O)N1CCOCC2(CCN(c3ccccn3)C2)C1 (stereo not given) | 20.5%

Row | SMILES | INHIBITION
89 | COC(=O)c1cc(OC)c(OC)cc1N(C)S(C)(=O)=O | 44.3%
90 | CCCS(=O)(=O)N1C[C@@H]2COC[C@@H](Cc3nc(C)no3)[C@@H]2C1 | 61.9%
91 | Cn1nc(C(=O)N2CCCC2)c2c1CN(CC1CCOCC1)C2 | 21.6%
92 | CNc1nc(CNC(=O)Nc2ccccc2SC)cs1 | 6.14%
93 | O=c1cc(N2CCCC2)cnn1CC(F)F | 73.2%
94 | CN(C(=O)COc1ccc(-c2noc(C3CCCO3)n2)cc1)C1CC1 (stereo not given) | -27.3%
95 | CC(Cn1cccn1)NC(=O)Nc1ccccn1 (stereo not given) | -4.16%
96 | CC1(C)OC(=O)N(CCCOc2ccc(F)cc2)C1=O | 10.7%
97 | COc1ccc(CNC(=O)NCCc2csc(C)n2)cn1 | 36.1%
98 | Cc1n[nH]c2nc(-c3cc(Br)ccc3O)cc(C(=O)O)c12 | 4.82%
99 | Cc1ccc(NC2CCN(C(=O)CCc3c(C)noc3C)CC2)nn1 | 7.12%
100 | O=C(Nc1ccncc1)NC1CCN(c2ccccc2Cl)C1=O (stereo not given) | 50.8%
101 | CNC(=O)CN1CC[C@H]2CN(C(=O)c3ccoc3)C[C@H]2C1 | 15.4%
102 | c1ccc(Cc2nc(CNCCn3cccn3)cs2)cc1 | 21.5%
103 | O=C(Cn1nc(Br)nc1Br)N1CCCC1 | 27.4%
104 | Cc1nn(C)cc1C(C)Nc1ncc(C(N)=O)cc1Cl (stereo not given) | 71.1%
105 | CC(CCN1CCC(n2cc(CCO)nn2)CC1)c1ccccc1 (stereo not given) | 24.9%
106 | CCn1cc(CN2CCCC(c3[nH]ncc3-c3ccc(C)cc3)C2)cn1 (stereo not given) | 70.9%
107 | Cc1cccc(CN2CCC3(CCCN(C(=O)c4ccsc4)C3)C2=O)n1 (stereo not given) | 12.6%
108 | Cc1nn(C)c(Cl)c1C1CCCN1CC(=O)NC1CCCCC1 (stereo not given) | 14.7%
109 | N#CCCN(Cc1ccccn1)Cn1cc(Cl)cn1 | 46.4%
110 | CC(=O)N(Cc1ncc(C)o1)C1CCN(Cc2ccccc2F)C1 (stereo not given) | -19.9%
